Measurements published in paper PMC4336329 (PLoS ONE, 2015).
Among all 310,000 compounds or so, about 14,000 (4.5%) showed an effect of 50% or more. The effect is printed as a negative number. The full list was thinned out, with strong results kept by preference.

biological target: human ether-à-go-go-related gene (hERG) potassium channel (human, UniProt Q12809); assay: primary screen, population patch clamp on CHO cells stably expressing hERG; higher = less effect of the substance
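Note: peak tail current of the secondary pulse compared with the same well before compound.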

Sequence of human ether-à-go-go-related gene (hERG) potassium channel (Q12809 whole entry, looked up): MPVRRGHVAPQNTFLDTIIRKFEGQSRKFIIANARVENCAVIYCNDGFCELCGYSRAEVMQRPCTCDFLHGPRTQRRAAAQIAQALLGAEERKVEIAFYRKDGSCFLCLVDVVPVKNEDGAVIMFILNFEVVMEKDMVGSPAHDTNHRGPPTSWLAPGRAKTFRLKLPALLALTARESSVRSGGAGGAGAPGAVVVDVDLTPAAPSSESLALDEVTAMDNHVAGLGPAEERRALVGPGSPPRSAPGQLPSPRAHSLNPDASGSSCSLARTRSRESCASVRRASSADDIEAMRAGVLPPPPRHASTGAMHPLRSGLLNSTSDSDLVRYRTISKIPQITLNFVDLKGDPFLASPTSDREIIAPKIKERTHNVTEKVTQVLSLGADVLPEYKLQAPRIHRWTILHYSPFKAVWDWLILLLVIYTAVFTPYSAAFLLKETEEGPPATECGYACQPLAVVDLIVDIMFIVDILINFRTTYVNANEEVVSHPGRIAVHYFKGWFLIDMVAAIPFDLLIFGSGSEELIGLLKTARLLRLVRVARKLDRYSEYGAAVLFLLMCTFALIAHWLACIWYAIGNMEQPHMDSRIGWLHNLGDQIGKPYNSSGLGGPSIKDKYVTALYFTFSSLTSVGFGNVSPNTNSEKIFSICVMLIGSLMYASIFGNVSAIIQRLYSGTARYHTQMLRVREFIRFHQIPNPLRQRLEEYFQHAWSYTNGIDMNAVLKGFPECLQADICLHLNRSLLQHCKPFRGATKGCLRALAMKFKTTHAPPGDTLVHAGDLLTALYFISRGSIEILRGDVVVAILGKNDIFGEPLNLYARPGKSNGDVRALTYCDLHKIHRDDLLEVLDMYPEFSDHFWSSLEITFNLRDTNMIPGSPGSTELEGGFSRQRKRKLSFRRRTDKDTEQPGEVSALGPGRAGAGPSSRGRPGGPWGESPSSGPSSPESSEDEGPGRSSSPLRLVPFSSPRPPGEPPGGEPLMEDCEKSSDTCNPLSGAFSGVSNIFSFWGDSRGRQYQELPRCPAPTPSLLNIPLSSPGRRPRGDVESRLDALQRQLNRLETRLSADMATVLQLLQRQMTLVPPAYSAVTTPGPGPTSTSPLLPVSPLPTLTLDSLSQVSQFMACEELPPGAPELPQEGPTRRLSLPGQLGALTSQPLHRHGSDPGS

Row | Compound | hERG current change (%, negative = inhibition) at 10uM [%]
1 | Cc1ccc(C(=O)CCC(=O)OCC(=O)Nc2ccc3[nH]c(=O)[nH]c3c2)cc1 | 14
2 | COc1ccc(CN(C)Cc2ccccc2)c(OC)c1OC | -16.9
3 | COc1ccc(NC(=O)CSc2nc3ccccc3c(=O)n2CCNC(C)=O)cc1 | -73.6
4 | Cc1ccc(C)c(C(=O)Nc2c(C(N)=O)oc3ccccc23)c1 | 5.52
5 | Cc1ccc(NC(=S)N/N=C2\CCCCC2C)cc1 (stereo not drawn) | -10.4
6 | COc1cccc(N2CCN(C(=O)NC3CCCCC3)CC2)c1 | 2.57
7 | COC(=O)c1ccc(Cl)c(NS(=O)(=O)c2ccc3c(c2)OCCO3)c1 | -25.4
8 | COc1ccccc1C(=O)NCCC(=O)N1CCN(c2cccc(C(F)(F)F)c2)CC1 | -21.7
9 | OC(CNCc1ccccc1)COc1ccccc1 (stereo not drawn) | -11.9
10 | CN(C(=O)COC(=O)c1ccc2c(c1)NC(=O)CS2)C1CCS(=O)(=O)C1 (stereo not drawn) | 31.3
11 | O=C(Cn1c(=O)n(-c2cccc(Cl)c2)c(=O)n1CC(=O)N1CCCCC1)N1CCCCC1 | 4.64
12 | CCOC(=O)C1CCCN(S(=O)(=O)c2ccc(Br)c(OC)c2)C1 (stereo not drawn) | -14.3
13 | COc1ccc(CCNS(=O)(=O)c2cccc(F)c2)cc1OC | -1.75
14 | CCOC(=O)c1cnc2ccc(OC)cc2c1Nc1ccc(N2CCN(C)CC2)cc1 | -18.2
15 | CCCC(C)NC(=O)Cc1ccccc1[N+](=O)[O-] (stereo not drawn) | 2.52
16 | COc1ccc(N2CCN(C(=O)c3ccc(Br)o3)CC2)cc1 | -17
17 | Cn1nc(-c2ccc(Cl)cc2)c2cc(C(=O)NCCCN3CCCC3)sc21 | -59.5
18 | COc1cc(C(CCN2CCCC2)c2c(OC)cc(OC)c3ccc(=O)oc23)cc(OC)c1OC (stereo not drawn) | -69.2
19 | O=C(Nc1ccccc1)c1ccc(Nc2c([N+](=O)[O-])cc([N+](=O)[O-])c3ccccc23)cc1 | 6.49
20 | Nc1n[nH]c(N)c1N=Nc1ccccc1 | 16.7
21 | COc1ccc(CCn2nnnc2C(c2ccccc2)N2CCN(C)CC2)cc1OC.Cl (stereo not drawn) | 7.37

Row | Compound | hERG current change (%, negative = inhibition) at 10uM [%]
22 | COc1cc(/C=C(/C#N)c2nc3ccccc3[nH]2)ccc1OC(=O)c1ccco1 | -6.24
23 | O=c1[nH][nH]c(-c2ccccc2)c1C=Nc1cccc(Cl)c1 | 5.35
24 | CCCCN(C)C1CCN(C(=S)Nc2cccc(SC)c2)CC1 | -59.8
25 | CC(=O)Nc1nc(C)c(-c2nc3ccc([N+](=O)[O-])cc3[nH]2)s1 | 13.9
26 | Cc1ccc(/C=C/C(=O)NCc2ccccn2)o1 | -26.4
27 | CCOc1ccc2nc(NC3=NC(C)(C)C=C(C)N3)nc(C)c2c1 | -47.8
28 | CN(C(=S)NC(=O)/C=C/c1ccc(F)cc1)C1CCCCC1 | 4.54
29 | COc1ccc(Cl)cc1NS(=O)(=O)N1CCOCC1 | 6.86
30 | CCCCn1c(SCC(=O)N(CC)C2CCS(=O)(=O)C2)nc2cc(S(N)(=O)=O)ccc21 (stereo not drawn) | -5.49
31 | CC(C)CC(=O)N1CCN(Cc2ccc3c(c2)OCO3)CC1 | 0.479
32 | Cc1c(NS(=O)(=O)c2ccc(C(=O)NCc3ccc(F)cc3)cc2)c(=O)n(-c2ccccc2)n1C | -15
33 | CN(C1CCCC1)C1CCN(C(=O)CNC(=O)/C=C/c2cccc(C(F)(F)F)c2)CC1 | -62.6
34 | Cc1nnc(C)c2c(C)n(C(c3ccccc3)c3ccccc3)c(C)c12 | -71.4
35 | Cc1ccc2[nH]c3c(c2c1)CN(C(=O)CN(C)CC1OCCO1)CC3 | 12.7
36 | COc1ccc(OC)c(NC(=O)[C@@H]2CCCN2C(=O)c2cccs2)c1 | -2.19
37 | COc1ccc(C(CC(=O)N2CCCCC2)C(C)C)cc1 (stereo not drawn) | 15.8
38 | COc1ccc(NC(=O)CN(C)CC(=O)Nc2ccc(N3CCOCC3)cc2)c([N+](=O)[O-])c1 | -26.2
39 | C=CCN1CC2(c3ccccc3)CN(CC=C)CC(c3ccccc3)(C1)C2=O | -19.3
40 | Cc1ccccc1C(=O)NC1CCN(Cc2ccccc2)CC1 | -29.1
41 | O=C(CSc1ccc2nnc(-c3ccc(F)cc3)n2n1)NCc1ccco1 | -21.7
42 | CCOc1ccc(-c2nnc3ccc(SCC(=O)NCc4ccco4)nn23)cc1 | -8.72
